HIV RNase H inh-1: inhibitors of HIV-1 reverse transcriptase RNase H; 65,000 compounds, 1.9% hits; AID 565; P04585; inhibition, % at 10 µM; RT-RNase H RNA/DNA duplex cleavage, fluorescence; in the data active = inhibition above about 50%
HIV RNase H inh-2: confirmation of HIV-1 reverse transcriptase RNase H inhibitors | shares compounds with HIV RNase H inh-1 | Recombinant RT RNase H, fluorescent RNA/DNA duplex cleavage | inhibition, % at 10 µM | 1,000 compounds, 39% hits | AID 651; in the data active = inhibition above about 48%; inconclusive = no clear call, values can overlap the other calls
Starred values were filed as active, the others as inactive; u = inconclusive. Shown is part of a subset that was picked to be rich in hits.

SMILES	HIV RNase H inh-1	others
CCOc1ccc(C2C=C(c3ccccc3)Nc3ncnn32)cc1 (stereo not drawn)	0.2
COc1cc(NC(=O)CCn2c(=O)[nH]c3ccsc3c2=O)cc(OC)c1	0.2
CCn1c(SCC(N)=O)nc2c1c(=O)n(C)c(=O)n2C	-1.6
Cn1c(=O)oc2cc(S(=O)(=O)N3CCCC(C(=O)NCc4cccs4)C3)ccc21 (stereo not drawn)	-7.8
CC(C)C(c1nnnn1C1CCCC1)N1c2ccccc2CC1C (stereo not drawn)	74.2*	HIV RNase H inh-2=8.9
COc1ccc(CN2C(=O)NC3(CCCCCC3)C2=O)cc1F	-10.1
Cc1ccc(-n2ncc3c(=O)n(CC#N)cnc32)cc1	-8.0
CC(C)CN(CC(C)C)C(=O)C12CCC(C)(C(=O)C1)C2(C)C (stereo not drawn)	2.6
COc1cc(-c2nnc3sc(-c4cccnc4)nn23)cc(OC)c1OC	76.2*	HIV RNase H inh-2=93.4*
O=C(CSc1ccc2nnc(-c3ccccc3)n2n1)N1CCCCC1	3.0
CCCn1nc(-c2nnc(-c3ccc(C)c(C)c3)o2)c2ccccc2c1=O	6.1
CCN(CC(=O)N1CCN(C)CC1)S(=O)(=O)c1ccc(Cl)cc1	2.0
Cc1ccc(-c2nnc3sc(-c4ccc5c(c4)OCCO5)nn23)cc1	1.2
Cc1cn(C2CC3OCC3O2)c(=O)[nH]c1=O (stereo not drawn)	-6.0
CCN(CC)c1ccc(N=Cc2c(O)n(CCC3=CCCCC3)c(=O)[nH]c2=O)cc1	17.5
COc1cccc(-n2c(SCC(N)=O)nc3c([nH]c4ccccc43)c2=O)c1	6.5
CC(=O)Nc1sc2c(c1C#N)CCCCC2	-15.7
COC(=O)[C@H](C)NC(=O)Nc1ccc(Oc2ccccc2)cc1	-10.5
CC(=O)Oc1ccc(C(c2ccc(OC(C)=O)cc2)c2ccccn2)cc1	-9.3
O=S(=O)(c1ccc(Oc2ccc(Br)cc2)cc1)N1CCOCC1	-39.8
CCN1C(=O)/C(=C2/Sc3ccc(OC)cc3N2C)SC1=Nc1cccc(O)c1	51.2*	HIV RNase H inh-2=27.6
COc1cc(/C=N/n2cnnc2)ccc1OC(=O)N(C)C	-0.9
O=C(NCCc1ccccc1)c1c(O)c2cccc3c2n(c1=O)CC3	73.6*	HIV RNase H inh-2=83.9*
O=C(NCC1COc2ccccc2O1)C1CCCN(S(=O)(=O)c2cnc[nH]2)C1 (stereo not drawn)	-8.7
CCC(=O)N1CCN(c2ccccc2NC(=O)COc2cc(C)ccc2C(C)C)CC1	-1.7
SMILES	HIV RNase H inh-1	others
COc1ccc(-c2nn3c(-c4ccncc4)nnc3s2)cc1OC	-7.0
COc1cc(-c2nn3c(-c4ccccn4)nnc3s2)cc(OC)c1OC	-11.0
COc1ccc(C(c2sc3nc(C)nn3c2O)N2CCCCC2)cc1 (stereo not drawn)	-3.0
N#CC1=C(O)C(c2ccccc2)n2c1nc(=O)c1ccccc12 (stereo not drawn)	-4.7
Cc1cccc(NC(=O)c2sc3nc(-c4ccc(F)cc4)cn3c2C)n1	32.5
CCCCSc1nnc(CCCCCNC(=O)OC(C)(C)C)o1	-7.5
N#Cc1c(NC(=O)CCn2cnc3ccccc3c2=O)oc(-c2ccccc2)c1-c1ccccc1	3.6
CCn1ncc(C2=NOC(C(=O)NCc3ccccc3)C2)c1C (stereo not drawn)	50.2*	HIV RNase H inh-2=26.1
CC1(C)CC(=O)C2=C(C1)OC1=C(C(=O)CC(C)(C)C1)C2c1ccc(O)cc1O	55.8*	HIV RNase H inh-2=-7.6
Cc1cc(C)c(C#N)c(=N)o1	92.8*	HIV RNase H inh-2=73.8*
CCOC(=O)c1cnn2c(C(F)(F)F)cc(-c3ccco3)nc12	-5.9
CCOC(=O)NC1(C(F)(F)F)C(=O)N(Cc2ccccn2)C2=C1C(=O)CC(C)(C)C2 (stereo not drawn)	-15.5
CC(=O)Nc1ccc(NS(=O)(=O)c2cn(C)c(=O)n(C)c2=O)cc1	-0.7
O=C(Nc1ccc(Cl)cc1)Nc1ccc(N2CCOCC2)cc1	7.4
CCOC(=O)Cc1csc(-n2sc3ccccc3c2=O)n1	97.2*	HIV RNase H inh-2=67.0*
COC(=O)C(O)(CC(=O)Nc1cccc(SC)c1)C(F)(F)F (stereo not drawn)	3.3
Cc1ccc2cc(CCNC(=O)c3ccco3)c(=O)[nH]c2c1	1.6
N#Cc1c(NC(=O)CSc2ncnc3sccc23)oc(-c2ccco2)c1-c1ccco1	73.7*	HIV RNase H inh-2=18.9
Cc1cc(C(=O)Nc2cccnc2)no1	1.8
COCCOC(=O)C1=C(C)NC(SCC(=O)NC(C)(C)C)=C(C#N)C1c1ccco1 (stereo not drawn)	3.4
COc1ccc(NC(=O)c2[nH]c(C)c(C(C)=O)c2C)cc1Cl	-2.0
O=S(=O)(Nc1nc2ccccc2nc1NCc1ccco1)c1cccs1	-6.9
CC(C)(C)c1ccc(-c2nnc(SCC(=O)O)n2N)cc1	-7.6
CCOc1ccc(C(=O)Nc2cc(C)c3c(=O)oc4ccccc4c3n2)cc1	65.4*	HIV RNase H inh-2=19.6
O=C1CC(c2nc3ccccc3[nH]2)CN1c1cccc(C(F)(F)F)c1 (stereo not drawn)	-5.5
SMILES	HIV RNase H inh-1	others
CN(C)c1ccc(N=Cc2c(O)n(CCC3=CCCCC3)c(=O)[nH]c2=O)cc1	58.5*	HIV RNase H inh-2=51.2*
COc1cc(OC)c(C2C(C(=O)O)c3ccccc3C(=O)N2C)cc1OC (stereo not drawn)	0.6
COC(=O)c1cc(N2C(=O)C3C(C2=O)C2(C)C=CC3(C)O2)ccc1Cl (stereo not drawn)	15.6
CCOC(=O)c1sc(NC(=O)c2c(C)noc2C)c(C(=O)OCC)c1C	7.7
Cc1[nH]c2ccc(-c3nnc(SCC(=O)N4CCCc5ccccc54)o3)cc2c1C	44.8
c1coc(-c2nnc3sc(C4CCCCC4)nn23)c1	75.1*	HIV RNase H inh-2=u
O=C(Nc1cccnc1)c1cnc2ccccc2n1	-10.4
CC1(C)CC(=O)C=C(NCCN2CCN(C(=O)Nc3ccccc3)CC2)C1	-9.0
Cc1ccccc1NC(=O)C(C#N)Cc1cccnc1 (stereo not drawn)	0.2
N#CC1=C(N)C(C#N)(C#N)[C@H](c2ccncc2)[C@H]2CN(C(=O)OCc3ccccc3)CC=C12	14.6
COc1ccccc1-c1nnc(NC(=O)c2ccc(S(=O)(=O)N(C)C)cc2)o1	2.5
CCn1c2ccccc2c2nnc(SCC(=O)N3CC(C)OC(C)C3)nc21 (stereo not drawn)	0.1
CCOC(=O)c1c(=O)n(O)c2ccc(C)cc2[n+]1[O-]	-8.9
CCCc1[nH]nc2c1C(CCc1ccccc1)C(C#N)=C(N)O2 (stereo not drawn)	-5.6
O=C(CSc1nnc(CN2CCOCC2)n1-c1ccccc1)Nc1ccc(Cl)cc1	-13.8
CCOC(=O)N1CCN(c2c(F)cc3[nH]c(=S)[nH]c3c2Br)CC1	47.8
CCOC(=O)c1c(N)sc2c1CCCC2	85.4*	HIV RNase H inh-2=-1.4
COC(=O)C(NS(C)(=O)=O)(c1c(C)[nH]c2ccccc12)C(F)(F)F (stereo not drawn)	-6.0
Cc1cc(NC(=O)c2cc(-c3cccs3)on2)no1	39.2
C=C(C)Cn1c(SCCCO)nc2c1c(=O)[nH]c(=O)n2C	-3.3
CC(C)(C)c1ccc(C(=O)Nc2nonc2-c2nc3ccccc3[nH]2)cc1	60.0*	HIV RNase H inh-2=u
N#Cc1c(N)c(C#N)c(-c2ccc(O)cc2)c2c1CCCC2	-25.0
COc1ccc(CN(CCN2CCOCC2)C(=O)c2c(F)cccc2F)cc1OC	61.6*

Screening results from PubChem.
